# BCR signal inh – blocks chronic active B-cell receptor signaling. ABC-DLBCL IkBa-CBG/CBR reporter, luminescence ratio, 4 h. Potency, µM (doses to about 46.1 µM), without a hit: at the highest dose activity change, negative = inhibition, most hits filed as inhibitors. 340,000 compounds, 0.05% hits. AID 493014; active = well fitted inhibition curve with a large enough effect in the signal ratio, with a control signal flat, not every such curve was filed as active; inconclusive = small, poorly fitted or top-dose-only effect, or effect the other way, or a change in a side signal; the % refers to the signal ratio;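 also: potency is read from the fitted curve at half-maximal effect; plate controls were basal doxycycline-induced cells for no effect and cells given 10 µM MG132 for full effect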
#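 Doxycycline induced both beetle luciferases in TMD8 lymphoma cells; IKK-driven degradation limits the IkappaBalpha-fused green signal, while red luminescence normalises for cell number and nonspecific effects. Compounds tested up to 46 uM, 4 hrs.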
# Giardia kill – Giardia lamblia killing | Giardia lamblia trophozoite viability | activity change, % at 7.66 µM, hits read low | 340,000 compounds, 0.15% hits; in the data active = activity change below about -80%; inconclusive = between about -30% and that limit;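 also: parasites exposed to compound for two days anaerobically before the ATP read; % is scaled to controls: 0 for no effect and ±100 for the full control effect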
#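 ATP-content bioluminescence gauges trophozoite survival. Cells (100/well) receive compound and incubate anaerobically for 48 hrs at 37 deg C; detection reagent follows for 15-30 min at room temperature.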
# Gal4-VP16 FLuc – counter-screen for ROR gamma inhibitors: Gal4-VP16 reporter | 310,000 compounds, 3.5% hits | Potency, µM (highest dose often 53.6 µM), for the others: at the highest dose activity, negative = inhibition, hits mostly inhibitors | Drosophila S2 Gal4-VP16 UAS-luciferase, luminescence, 20 h;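 also: Gal4-VP16 expression switched on by copper sulfate through the metallothionein promoter; potency is read from the fitted curve at half-maximal effect; % is scaled to controls: 0 for no effect and ±100 for the full control effect; nearly all actives have a fitted effect of over 50% in size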
# SW480 rereplic – inducers of DNA re-replication in SW480 colon cancer cells | SW480 DNA re-replication, Hoechst DNA content imaging, 48 h | Potency, µM (highest dose often 46.1 µM), for the others: at the highest dose re-replication activation, hits mostly activators | 340,000 compounds, 1.8% hits | AID 624297; also: potency is read from the fitted curve at half-maximal effect; % of control where 0% means no effect; nearly all actives have a fitted effect of over 55% in size
#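 SW480 cells exposed to compounds for 48 hr at 37 C, 5% CO2, then Hoechst-stained 40 min. Nuclear DNA content imaged by fluorescence scanning (405 nm excitation, 500-530 nm emission); re-replication scored as increased high-intensity nuclei.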
# RORgamma inh – inhibitors of mouse ROR gamma transcriptional activity | P51450 | Drosophila S2 Gal4-RORgamma UAS-luciferase reporter, 20 h | Potency, µM (highest dose often 53.6 µM), without a hit: top-dose activity change, negative = inhibition, hits mostly inhibitors | 310,000 compounds, 5.4% hits | AID 2551; also: potency is read from the fitted curve at half-maximal effect; % is scaled to controls: 0 for no effect and ±100 for the full control effect; nearly all actives have a fitted effect of over 60% in size
# Target sequence (P51450 whole entry, looked up, the tested form may be a part): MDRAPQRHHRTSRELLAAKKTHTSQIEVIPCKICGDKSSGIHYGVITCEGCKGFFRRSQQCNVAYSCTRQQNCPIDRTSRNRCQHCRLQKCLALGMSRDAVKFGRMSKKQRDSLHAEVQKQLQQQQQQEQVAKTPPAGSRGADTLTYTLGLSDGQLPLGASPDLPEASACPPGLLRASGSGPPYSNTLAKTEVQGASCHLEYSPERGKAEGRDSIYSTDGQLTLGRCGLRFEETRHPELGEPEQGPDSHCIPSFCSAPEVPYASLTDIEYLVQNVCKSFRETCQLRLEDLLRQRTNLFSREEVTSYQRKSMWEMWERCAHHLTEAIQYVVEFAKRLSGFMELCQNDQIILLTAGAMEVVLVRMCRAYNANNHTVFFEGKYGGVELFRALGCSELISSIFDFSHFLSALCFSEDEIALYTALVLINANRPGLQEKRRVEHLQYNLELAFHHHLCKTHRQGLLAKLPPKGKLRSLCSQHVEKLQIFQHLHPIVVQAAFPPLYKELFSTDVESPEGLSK
#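 Schneider cells (Drosophila), stable Gal4 DBD–ROR gamma + UAS-luc; 1 hr cmpd preincubation; Cu2+ induction 700 uM final; 20 hr ambient; luminescence.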
# MCF10A rereplic – DNA re-replication induction in MCF 10a cells | MCF 10A DNA re-replication, Hoechst nuclear intensity, 48 h | 350,000 compounds, 2.9% hits | Potency, µM (titrated, usually from 46.1 µM), for the others: at the highest dose activity, positive = re-replication, hits mostly activators; also: potency is read from the fitted curve at half-maximal effect; % of control where 0% means no effect; nearly all actives have a fitted effect of over 50% in size
# An asterisk follows results filed as active; ? = inconclusive; nt = no result shown; [ ] = dose if it differs, or a comment. Sampled rows, rich in hits. Any-hit rate of the full collection: about 8.3%. Unless noted, calls follow the shape of the dose curve; as a rule, active = well fitted curve in the direction sought with a large enough effect; inconclusive = small, poorly fitted or top-dose-only effect, or another doubt; inactive = no such curve, though single readings can be large; an effect the other way counts as inactive or inconclusive.
SMILES,BCR signal inh,Giardia kill,Gal4-VP16 FLuc,SW480 rereplic,RORgamma inh,MCF10A rereplic
C=CCNC(=S)Nc1ccc(Br)cc1F,6%,1,?,1%,16µM*,1%
Cc1ccc(OCC(=O)N/N=C/C=C/c2ccco2)c(Br)c1,?,-17,nt,16µM*,nt,?
CC(C)(C)c1csc(N/N=C/c2ccc(O)cc2)n1,3%,-25,1µM*,-7%,0.56µM*,?
O=C1C=CC[C@H](/C=C/C[C@@H](O)C[C@H](O)CCc2ccccc2)O1,nt,10,nt,?,nt,105%
O=C(c1ccc(CN2CCc3ccccc3C2)cc1)N1CCN(c2ccc(F)cc2)CC1,nt,4,nt,-10%,nt,7.3µM*
CC(C)c1ccc(N(CC(=O)NCc2ccc(F)cc2)C(=O)c2csnn2)cc1,-1%,22,-6%,-5%,19%,-3%
COc1cccc(NC(=O)c2ccc(N3C(=O)C4CC=CCC4C3=O)cc2)c1 (centres undefined),nt,-2,nt,-17%,nt,-3%
Oc1ccccc1/C=N/n1c(COc2ccccc2)n[nH]c1=S,?,-9,-29%,-2%,11µM*,4%
O=C1c2ccccc2C2=Nc3ccccc3SC(c3cccc(F)c3)C12 (centres undefined),?,-13,-10%,?,37%,12µM*
CSc1cccc(NC(=S)N(CCC(C)C)C2CCN(C(C)C)CC2)c1,-1%,7,?,-40%[1.84 µM],13µM*,3%
CCC1(C2=CCCCC2)C(=O)NC(=O)N=C1N (centres undefined),nt,13,nt,-7%,nt,-11%
Cc1ccc(C)c(NC(=O)CSc2ncnc3nc[nH]c23)c1,-6%,-2,1%,-2%,?,1%
N[C@H](COP(=O)(O)O)C(=O)O,nt,nt,-18%,0%,20%,2%
CCn1c(=O)n(CC)c2cc(NS(=O)(=O)c3ccccc3)ccc21,-3%,-8,6%,3%,4%,8%
CCn1cc(C(=O)O)c(=O)c2cnc(N3CCN(C(=S)NC(=O)c4ccc(Br)cc4)CC3)nc21,-7%,?,-10%,-19%,0.56µM*,-3%
CCOC(=O)c1c(C)nc2c(c1-c1cc(OC)ccc1OC)C(=O)c1ccccc1-2,-2%,0,3%[0.365 µM],-18%,9%,1%
COCCNC(=S)NN=C1CCCCC1,?,2,?,18µM*,13µM*,3%
CCOc1nc(-c2ccccc2)c2cc(Br)ccc2n1,-4%,-11,3%,-9%,15%,3%
COc1ccc(C(=O)Nc2ccccc2N2CCN(C(=O)c3ccccc3)CC2)cc1Br,2%,-26,-11%,-1%,-14%,5%
CCn1c(=O)c2sccc2n(CC(=O)NC2CCCCC2)c1=O,3%,-8,3%,-8%,-8%,-18%
CC(=O)/C(N=Nc1ccc(SC(F)F)cc1)=C(\C)O,?,43,1%,8.2µM*,33%,?
COC(=O)c1c(-c2ccc(N(C)C)cc2)sc2ccc(OC)cc12,?,-2,nt,15µM*,nt,?
Cn1c(-c2ccccc2)cnc1N,?,-4,-11%,-6%[9.22 µM],13µM*,-8%
COC(=O)c1ccc(C(=O)NC2CCCc3c2cnn3-c2ccccc2F)nc1 (centres undefined),-20%,2,5%,18µM*,12%,15µM*
COc1ccccc1C(=O)c1cc2ccc(O)cc2oc1=O,?,10,10%,-9%,20µM*,3%
SMILES,BCR signal inh,Giardia kill,Gal4-VP16 FLuc,SW480 rereplic,RORgamma inh,MCF10A rereplic
O=C(NN=C1CCCC1)c1ccc([N+](=O)[O-])cc1,?,-5,0%,-1%,11µM*,-3%
CCCn1nnnc1NC(=O)c1ccc(C)cc1Cl,3%,6,6.3µM*,-2%,3.5µM*,6%
O=C(N/N=C/C1CC=CCC1)c1ccc(O)cc1O (centres undefined),?,-11,2.8µM*,-7%,1.1µM*,1%
Cc1[nH]n(-c2ccccc2)c(=O)c1-c1cccc(Cl)c1,1%,14,-7%,-2%,1%,0%
O=c1cc(CSc2nnc(-c3cccs3)n2Cc2ccccc2)nc2sc3ccccc3n12,-8%,-22,14µM*,-3%,?,11%
N#Cc1nc(-c2ccc(OCc3ccc(Cl)cc3)cc2)oc1N1CCCCC1,nt,23,nt,nt,nt,nt
Cc1ccn(CC(C)C(=O)O)n1 (centres undefined),3%,-20,7%,-13%,-9%,-20%
Cc1ccc2nc3c(cc(C(=O)NCCN4CCOCC4)c(=N)n3CCCN3CCOCC3)c(=O)n2c1,-1%,9,0%,1.8µM*,0%,?
O=C(N/N=C/C=C\c1cccc([N+](=O)[O-])c1)c1cccnc1,-16%,17,?,-12%,6.3µM*,-1%
O=S(=O)(O)c1cccc2c(N=Nc3ccc(O)c4ncccc34)cccc12,?,6,-16%,-6%,?,-10%
CCOC(=O)CN1NC2(CCCC(C)C2)NC1=S (centres undefined),3%,5,?,1%,?,-1%
CCOc1cc(CNc2ccc(O)cc2)ccc1OCc1ccc(Cl)cc1Cl,14%,14,?,?,16µM*,?
COc1ccc(CCNC(=O)CCCc2ccccc2)cc1OC,?,6,-1%,4%,5%,2%
CCCCc1cc(=O)oc2cc(OCc3cc(OC)c(OC)c(OC)c3)c(Cl)cc12,4%,-3,5%[0.365 µM],27%,17%,10µM*
C[C@@H](C(=O)NCc1ccccc1)N1C(=O)C2CC=CCC2C1=O (some centres undefined),?,-9,-8%,-6%,-24%,-3%
CCNc1oc(/C=C/c2ccc(OCC)cc2)nc1C#N,?,21,-16%,3.3µM*,23%,2.6µM*
COCCn1c(C)cc(/C=N/NC(=O)c2cccnc2)c1C,-21%,8,-4%,-3%,1%,15%
CC(C)(C)NC(=O)CN(C(=O)C1CSC(=O)C1)c1ccccc1F (centres undefined),14%,-11,0%[10 µM],-21%,0%,-1%
COc1cccc(-c2cn3nc(C)c(C)nc3n2)c1,?,-13,-7%,?,-43%,6%

# Source: PubChem BioAssay (National Center for Advancing Translational Sciences (NCATS))
